Measured values taken from PubChem BioAssay (EPA / NIEHS).
Calls of active or inactive are those of the source. The calls were made as follows: active = hit-call score of the fitted dose curve at least 0.9, where 1 is the maximum; inactive = score below 0.9.

Tests used:
[1] = read-out: urokinase plasminogen activator (uPA), PLAU (gene 5328); assay: BSK_KF3CT_uPA: BioMAP Diversity Plus: KF3CT Assay for urokinase plasminogen activator (uPA) Biomarker Activity (AID 2283075); conditions: primary human keratinocytes with fibroblasts; actives raise or lower the signal
Procedure, shortened: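 ELISA read-out of uPA 24 h after dosing human skin keratinocytes co-cultured with foreskin fibroblasts. Signal change fitted both ways relative to DMSO; sulforhodamine B on parallel cultures marks overt cytotoxicity.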

[2] = read-out: E-selectin (Homo sapiens) (UniProt P16581); assay: BSK_LPS_Eselectin: BioMAP Diversity Plus: LPS Assay for Eselectin Biomarker Activity (AID 2283077); conditions: primary human HUVEC with PBMC; actives raise or lower the signal
Procedure, shortened: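 Human umbilical vein endothelial cells co-cultured with PBMC under LPS stimulation; cell-surface E-selectin measured by ELISA 24 h after dosing. Change in either direction versus DMSO, with SRB total-protein staining in parallel cultures for cytotoxicity.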

[3] = read-out: Interleukin-8 (IL8), CXCL8 (gene 3576); assay: BSK_LPS_IL8: BioMAP Diversity Plus: LPS Assay for Interleukin-8 (IL8) Biomarker Activity (AID 2283078); conditions: primary human HUVEC with PBMC; actives raise or lower the signal
Procedure, shortened: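 Human umbilical vein endothelial cells co-cultured with PBMC, LPS-stimulated, exposed to compound for 24 h. IL-8 quantified by ELISA; fitted in both directions against DMSO, with SRB total-protein staining of parallel cultures for cytotoxicity.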

[4] = BSK_LPS_SRB: Viability Assessment in the BioMAP Diversity Plus: LPS Assay (AID 2283079); conditions: primary human HUVEC with PBMC;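 also: total protein by sulforhodamine B absorbance as a cytotoxicity measure; measured one day after compound addition; fitted in both directions against DMSO so loss or gain of signal counts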
Procedure, shortened: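 Co-culture of human umbilical vein endothelial cells and PBMC, read 24 h after dosing. Total protein by 0.1% SRB staining after 10% TCA fixation, absorbance at 560 nm; bidirectional fit against DMSO.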

[5] = read-out: Interleukin-1 alpha (IL1a), IL1A (gene 3552); assay: BSK_LPS_IL1a: BioMAP Diversity Plus: LPS Assay for Interleukin-1 alpha (IL1a) Biomarker Activity (AID 2283080); conditions: primary human HUVEC with PBMC; actives raise or lower the signal
Procedure, shortened: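 Human umbilical vein endothelial cells co-cultured with PBMC and stimulated with LPS; IL-1a measured by ELISA 24 h after dosing. Bidirectional fitting against DMSO; cytotoxicity checked by SRB staining in parallel cultures.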

[6] = read-out: Monocyte Chemoattractant Protein-1 (MCP1), CCL2 (gene 6347); assay: BSK_LPS_MCP1: BioMAP Diversity Plus: LPS Assay for Monocyte Chemoattractant Protein-1 (MCP1) Biomarker Activity (AID 2283081); conditions: primary human HUVEC with PBMC; actives raise or lower the signal
Procedure, shortened: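 Human umbilical vein endothelial cells co-cultured with PBMC, LPS-stimulated; secreted MCP-1 measured by ELISA 24 h after compound addition. Bidirectional curve fitting against DMSO baseline; SRB total-protein staining in parallel cultures for cytotoxicity.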

[7] = BSK_LPS_PGE2: BioMAP Diversity Plus: LPS Assay for Prostaglandin E2 (PGE2) Biomarker Activity (AID 2283082); conditions: primary human HUVEC with PBMC; actives raise or lower the signal;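 as to AC50: secreted prostaglandin E2 measured by ELISA in LPS-stimulated co-culture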
Procedure, shortened: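 PGE2 release measured by ELISA in an LPS-activated co-culture of human umbilical vein endothelial cells and peripheral blood mononuclear cells, read at 24 h post-dosing. DMSO served as baseline for bidirectional curve fitting.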

[8] = read-out: Macrophage colony-stimulating factor (MCSF), CSF1 (gene 1435); assay: BSK_LPS_MCSF: BioMAP Diversity Plus: LPS Assay for Macrophage colony-stimulating factor (MCSF) Biomarker Activity (AID 2283083); conditions: primary human HUVEC with PBMC; actives raise or lower the signal
Procedure, shortened: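 HUVEC–PBMC co-culture, M-CSF measured by ELISA 24 h after chemical dosing. Fitted in both directions relative to DMSO as negative control; overt cytotoxicity assessed by SRB total-protein staining in parallel cultures.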

[9] = read-out: Tissue Factor, F3 (gene 2152); assay: BSK_LPS_TissueFactor: BioMAP Diversity Plus: LPS Assay for Tissue Factor Biomarker Activity (AID 2283084); conditions: primary human HUVEC with PBMC; actives raise or lower the signal
Procedure, shortened: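 Human umbilical vein endothelial cells co-cultured with PBMC were dosed with compound. Cell-surface CD142 was measured by ELISA 24 h later. Activity was fitted bidirectionally against DMSO, with SRB total-protein staining in parallel cultures for cytotoxicity.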

[10] = read-out: Tumor necrosis factor (Homo sapiens) (UniProt P01375); assay: BSK_LPS_TNFa: BioMAP Diversity Plus: LPS Assay for Tumour Necrosis Factor alpha (TNFa) Biomarker Activity (AID 2283085); conditions: primary human HUVEC with PBMC; actives raise or lower the signal
Procedure, shortened: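 TNFa was quantified by ELISA in LPS-activated co-cultures of human endothelial cells and PBMC, 24 h post-dosing. Both increases and decreases versus DMSO were fitted.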

[11] = read-out: Vascular cell adhesion molecule 1 (VCAM1), VCAM1 (gene 7412); assay: BSK_LPS_VCAM1: BioMAP Diversity Plus: LPS Assay for Vascular cell adhesion molecule 1 (VCAM1) Biomarker Activity (AID 2283086); conditions: primary human HUVEC with PBMC; actives raise or lower the signal
Procedure, shortened: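 VCAM-1 quantified by ELISA in an LPS-activated co-culture of human endothelial cells and peripheral blood mononuclear cells, read 24 h post-treatment. Fitted in both directions versus DMSO; parallel SRB staining flags overt cytotoxicity.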

[12] = read-out: CD40, CD40 (gene 958); assay: BSK_SAg_CD40: BioMAP Diversity Plus: SAg Assay for CD40 Biomarker Activity (AID 2283088); conditions: primary human HUVEC with PBMC; actives raise or lower the signal
Procedure, shortened: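 HUVEC plus PBMC co-culture, superantigen-activated, with CD40 read by ELISA 24 h after dosing. Curves fitted in both directions against DMSO. Overt cytotoxicity checked by parallel SRB total-protein staining.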

[13] = read-out: CD69, CD69 (gene 969); assay: BSK_SAg_CD69: BioMAP Diversity Plus: SAg Assay for CD69 Biomarker Activity (AID 2283089); conditions: primary human HUVEC with PBMC; actives raise or lower the signal
Procedure, shortened: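 Primary human vascular co-culture (umbilical vein endothelium with peripheral blood mononuclear cells) exposed to test chemical for 24 h. CD69 levels quantified by fluorescence ELISA; DMSO served as negative control for bidirectional fitting.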

[14] = read-out: Monocyte Chemoattractant Protein-1 (MCP1), CCL2 (gene 6347); assay: BSK_SAg_MCP1: BioMAP Diversity Plus: SAg Assay for Monocyte Chemoattractant Protein-1 (MCP1) Biomarker Activity (AID 2283090); conditions: primary human HUVEC with PBMC; actives raise or lower the signal
Procedure, shortened: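 Values derive from bidirectional fitting of ELISA-measured MCP1 against DMSO controls. Readings were taken 24 h after dosing human vascular endothelial cells co-cultured with peripheral blood mononuclear cells under superantigen stimulation.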

[15] = read-out: E-selectin (Homo sapiens) (UniProt P16581); assay: BSK_SAg_Eselectin: BioMAP Diversity Plus: SAg Assay for Eselectin Biomarker Activity (AID 2283091); conditions: primary human HUVEC with PBMC; actives raise or lower the signal
Procedure, shortened: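 Human umbilical vein endothelial cells co-cultured with peripheral blood mononuclear cells, SAg system. E-selectin is measured by ELISA 24 h after dosing and fitted bidirectionally against DMSO. Cytotoxicity is checked by SRB staining of parallel cultures.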

[16] = read-out: Monokine induced gamma interferon (MIG), CXCL9 (gene 4283); assay: BSK_SAg_MIG: BioMAP Diversity Plus: SAg Assay for Monokine induced gamma interferon (MIG) Biomarker Activity (AID 2283092); conditions: primary human HUVEC with PBMC; actives raise or lower the signal
Procedure, shortened: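 Endothelial cells and PBMC were co-cultured, exposed to test chemicals, and sampled 24 h later. MIG was measured by ELISA, and responses were fitted in both directions relative to DMSO.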

[17] = BSK_SAg_PBMCCytotoxicity: PBMC Cytotoxicity Assessment in the BioMAP Diversity Plus: SAg Assay (AID 2283093); conditions: primary human HUVEC with PBMC;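 also: PBMC viability measured as Alamar Blue reduction fluorescence at 546/580 nm; fitted both ways against DMSO so a hit may be loss or gain of signal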
Procedure, shortened: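 Alamar Blue reduction (6 h, ex/em 546/580 nm) read after 90 h culture of PBMC pre-dosed 1 h then stimulated with SEB plus TSST-1, 20 ng/mL each. Gain or loss of signal fitted relative to DMSO.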

[18] = read-out: Interleukin-8 (IL8), CXCL8 (gene 3576); assay: BSK_SAg_IL8: BioMAP Diversity Plus: SAg Assay for Interleukin-8 (IL8) Biomarker Activity (AID 2283094); conditions: primary human HUVEC with PBMC; actives raise or lower the signal
Procedure, shortened: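 ELISA readout of IL-8 from a superantigen-activated endothelial/PBMC primary human co-culture, taken 24 h post-dosing and fitted in both directions against DMSO; parallel SRB total-protein staining flags overt cytotoxicity.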

[19] = read-out: CD38, CD38 (gene 952); assay: BSK_SAg_CD38: BioMAP Diversity Plus: SAg Assay for CD38 Biomarker Activity (AID 2283087); conditions: primary human HUVEC with PBMC; actives raise or lower the signal
Procedure, shortened: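 CD38 quantified by ELISA (fluorescence) in a superantigen-activated endothelial cell–PBMC co-culture at 24 h post-dose. Activity fitted in both directions relative to DMSO; parallel SRB and Alamar Blue cytotoxicity read-outs.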

Measured: AC50

Sequence of Tumor necrosis factor (Homo sapiens) (P01375 whole entry, looked up): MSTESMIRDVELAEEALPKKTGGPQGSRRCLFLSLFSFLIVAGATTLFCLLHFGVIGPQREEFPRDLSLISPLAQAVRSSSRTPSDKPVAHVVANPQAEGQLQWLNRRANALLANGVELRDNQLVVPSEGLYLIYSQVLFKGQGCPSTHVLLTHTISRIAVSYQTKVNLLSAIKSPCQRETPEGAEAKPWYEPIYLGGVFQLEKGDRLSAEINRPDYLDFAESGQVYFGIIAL
Sequence of E-selectin (Homo sapiens) (P16581 whole entry, looked up): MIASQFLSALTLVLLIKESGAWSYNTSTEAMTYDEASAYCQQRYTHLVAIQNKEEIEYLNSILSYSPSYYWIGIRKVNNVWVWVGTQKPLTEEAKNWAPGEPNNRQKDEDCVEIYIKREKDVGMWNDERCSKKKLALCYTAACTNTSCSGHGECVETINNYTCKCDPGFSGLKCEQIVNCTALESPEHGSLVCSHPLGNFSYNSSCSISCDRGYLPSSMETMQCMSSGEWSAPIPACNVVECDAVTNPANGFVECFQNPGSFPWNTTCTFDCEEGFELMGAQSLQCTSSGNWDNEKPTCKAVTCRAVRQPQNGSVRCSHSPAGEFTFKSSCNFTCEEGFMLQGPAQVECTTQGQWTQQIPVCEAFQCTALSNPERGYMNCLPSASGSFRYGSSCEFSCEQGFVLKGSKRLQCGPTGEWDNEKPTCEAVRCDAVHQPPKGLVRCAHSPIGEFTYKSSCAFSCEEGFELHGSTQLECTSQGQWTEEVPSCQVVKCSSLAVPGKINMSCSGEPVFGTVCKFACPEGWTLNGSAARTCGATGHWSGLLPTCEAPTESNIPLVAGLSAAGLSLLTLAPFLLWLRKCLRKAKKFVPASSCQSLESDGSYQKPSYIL

CNCc1ccc(NC(=O)c2c[nH]c3c2C(=O)CCC3)cc1
not listed: [19]
inactive: all other assays above

CCOC(=O)CC(CC(=O)OCC)(OC(C)=O)C(=O)OCC
not listed: [17]
inactive: all other assays above

COC(=O)c1c(Cl)c(Cl)c(C(=O)OC)c(Cl)c1Cl
active: [8] 20 µM | [12] 20 µM
not listed: [19]
inactive: all other assays above

Cc1ccc(O)cc1
active: [7] 4.37 µM
not listed: [19]
inactive: all other assays above

COC(=O)c1ccccc1O
not listed: [17]
inactive: all other assays above
